{"source": "paper PMC12136788", "binders": {"B1": {"name": "chr7:140404665:140404666:+_ENSG00000090266_ENST00000247866|hu_hu|hu_hu_hu_mus_False|1_108 (ssRNA)", "RNA": "GGGAGUUCUACAGUCCGACGAUCUGCGUACAGAGUGCCAGAGAGUUUACAGUGUCAGUCCUCGUCAUCAGGAGGGAUUCCCAGUUCUUCAUCUGUCCACUGUGAAGGAUCUGGAUAUGAAAAGUGACCCAGCACAGCUUCUGACAACAGAGGAUUGAGCAUCA"}, "B2": {"name": "chr1:39494447:39494448:+_ENSG00000168653_ENST00000372967|hu_mus|hu_hu_hu_mus_False|78_108 (ssRNA)", "RNA": "GGGAGUUCUACAGUCCGACGAUCGCAUCGACCAGCCUUCUUAUAGGGCUGUUCUGCACUCUGGAUUAUAAAGUGCCGGUCCAGGCUGAUGCCCAGCUUUUUCUGUAUGUCAAGGAAAGGCAUGGCUCUGCAGUGCCCUUGUCACAACAGAGGAUUGAGCAUCA"}, "B3": {"name": "114145877_114145997_1367_3pUTR_ENSMUSG00000033545_ENSMUST00000095176|mouse|control|control (ssRNA)", "RNA": "GGGAGUUCUACAGUCCGACGAUCUUUGCAGUGGACAAUGUCUGUUCCACAGGCCACUACUUAGUGAUUCUUCCCUUUCAGAACCGAGUCUCUGAGAGGUGAGGGAGGUGAGGCUGCUGUAGAGCCUGGCUGGGGGCGCCUCUGCAACAGAGGAUUGAGCAUCA"}, "B4": {"name": "chr7:130337358:130337359:+_ENSMUSG00000052707_ENSMUST00000094053|mus_mus|FALSE|FALSE (ssRNA)", "RNA": "GGGAGUUCUACAGUCCGACGAUCACAAGAUUUUUUGACCGGGGAACUGGUUUCCUGAGAACCAUGCUCUUUGAUUUAGGACAGGAAUAGAAAACAGAAGAACAUGGCCAACUGCUGCUCUUUUCCCAGAGAUAGAAGCGUCUUCAACAGAGGAUUGAGCAUCA"}, "B5": {"name": "chr2:165877891:165877892:+_ENSMUSG00000027678_ENSMUST00000088095|mus_mus|motif|central (ssRNA)", "RNA": "GGGAGUUCUACAGUCCGACGAUCGAACCUCUGGAUACAUCUUCGGAUUAUGUCUUCAAAGCCAGGCCUCAUGGAAGAUCGGAGUGAGUUUGUAUCUAUAUUGACAACCUUUCCGGAAAGGUCAUGUCUGGUAAUAAAGCUCUCCAACAGAGGAUUGAGCAUCA"}, "B6": {"name": "chr19:7500544:7500545:-_ENSMUSG00000024758_ENSMUST00000025667|mus_mus|FALSE|FALSE (ssRNA)", "RNA": "GGGAGUUCUACAGUCCGACGAUCACAGACACGUACACAAUUUCAUUAGUAAUUUUUUCAUCUCUACGAGUCUUUGUUUAAAAAAACAAAACCGAAAAAACCCUCUCAUGUAACACAGAAACCUUUCCAAUUAUUUUAACACAGCAACAGAGGAUUGAGCAUCA"}, "B7": {"name": "chr3:32586495:32586496:-_ENSG00000144635_ENST00000273130|hu_hu|FALSE|FALSE (ssRNA)", "RNA": "GGGAGUUCUACAGUCCGACGAUCUUUCUGUAAAGAAUCCAAAGCAGUCCAAGGCUUUGACAUGUCAACAACCAGCAUAACUAGAGUAUCCUUCAGAGAUACGGCAUCCAGUGAAAAUUUAAGGAGGCCUUUGUGAUAUAGGUCCAACAGAGGAUUGAGCAUCA"}, "B8": {"name": "chr13:100193591:100193592:-_ENSMUSG00000052727_ENSMUST00000064762|mus_mus|motif|central (ssRNA)", "RNA": "GGGAGUUCUACAGUCCGACGAUCUUAAACCCUCAGAGUAAAAGAGCAGUGCGAAACAUACGCUUUACAGACGAAAAUAAACGGAAAUGUAAAUUUUGAAAUAAAUAACUAACAUAGAAAAUAAAAUGAGGUCAUUGUUCACUACAACAGAGGAUUGAGCAUCA"}, "B9": {"name": "chr13:100193591:100193592:-_ENSMUSG00000052727_ENSMUST00000064762|mus_mus|FALSE|FALSE (ssRNA)", "RNA": "B8 RNA with G82U, G83A"}, "B10": {"name": "44559432_44560298_1111_3pUTR_ENSMUSG00000032096_ENSMUST00000034607|mouse|control|control (ssRNA)", "RNA": "GGGAGUUCUACAGUCCGACGAUCACAUUUGGAUGCGUCUGUAGCUGCACCCCUUUCUUAUCUUCAUUUUCUACAUGAAGACGAAUCCGGCCAAAUUUGUCAUCUGAGAUCCUAAGCAUGAUCAUGCCAUGCAACUCCAUAUUCCAACAGAGGAUUGAGCAUCA"}, "B11": {"name": "chr15:55677894:55677895:-_ENSG00000260916_ENST00000569205|hu_mus|motif|central (ssRNA)", "RNA": "GGGAGUUCUACAGUCCGACGAUCGGAACAUUCUAGAGUCAGUCCACAGUUGUCACUGGCUGUGGCAGAAUUCACGAUCUCGGUAUCAGAACCCUCAUGAUUGAUGACAGUCCAGCCACAAGAUGAGUCGCUGUCGCUGGAACUCAACAGAGGAUUGAGCAUCA"}, "B12": {"name": "chr5:133537698:133537699:-_ENSG00000113575_ENST00000481195|hu_mus|FALSE|FALSE (ssRNA)", "RNA": "GGGAGUUCUACAGUCCGACGAUCGCUCUCGUGAUUCCCUCGGAGUAUGGUGAUGCGCUCUCGGUAACGAACCUUAAGAGCUACAAGCAGUGUAACUGUUUCAACAGAGUAAUAUCCUCUGUCCACAUAGUCUCCCAUAAACAGCAACAGAGGAUUGAGCAUCA"}, "B13": {"name": "chr7:129114946:129114947:-_ENSMUSG00000034951_ENSMUST00000057576|mus_hu|motif|central (ssRNA)", "RNA": "GGGAGUUCUACAGUCCGACGAUCAUCAACAAGCAUCAUUAAGCUGUUCUGCAUACCUGUUAGCUUGGCAGAAAUCACAGCGGUGUCCUGAGUCUUAAAUGUCUCCUCAAUAUCGGCGCUCAACGUGCUCCACUUAUCUGCUUCCAACAGAGGAUUGAGCAUCA"}, "B14": {"name": "chr2:179515052:179515053:+_ENSMUSG00000000305_ENSMUST00000000314|mus_hu|mus_mus_mus_hu_False|28_108 (ssRNA)", "RNA": "GGGAGUUCUACAGUCCGACGAUCGCUUUCCCGCGCAGUCACCGUGAACGCCACCUGCUCGGAGGGGACCUGCAGCUCCCGGGUGGCGAAGACUGUCCCAUCUGCCCCGACUUUGAAGUCCAUGCUGUUGGUCUCAUAUUGUGUCAACAGAGGAUUGAGCAUCA"}, "B15": {"name": "chr22:38881817:38881818:-_ENSG00000100201_ENST00000396821|hu_mus|motif|central (ssRNA)", "RNA": "GGGAGUUCUACAGUCCGACGAUCUAAUUAUAGACUGGAUCUUUUGGGUGGGCAGAAGAAACCUGGCAGUGAAAUUUUAACGGUCUGCAUUAAAAAAAGAUAAACCGUAAUGGUUGAGAAAAGAAAAAAUAAAAAUGAAAAGGUCAACAGAGGAUUGAGCAUCA"}, "B16": {"name": "chr1:109605286:109605287:-_ENSG00000197780_ENST00000461096|hu_mus|hu_hu_hu_mus_True|58_108 (ssRNA)", "RNA": "GGGAGUUCUACAGUCCGACGAUCAAGAACAAUAACAACAUUCAGUAACCUCUUUAAAUGCAAUUAUCCUUAUUAUAAACUAAGGGCAAUAAUAAUUUAAUACCGUAAGUGAACUACACACAAAGCCUGAACCGCGAAAAUGGUCAACAGAGGAUUGAGCAUCA"}, "B17": {"name": "chr22:38881817:38881818:-_ENSG00000100201_ENST00000396821|hu_mus|FALSE|FALSE (ssRNA)", "RNA": "B15 RNA with G81U, G82A"}, "B18": {"name": "110384571_110384691_763_CDS_ENSG00000138802_ENST00000265175|human|control|control (ssRNA)", "RNA": "GGGAGUUCUACAGUCCGACGAUCUCCUGAAAGACUUUGCUGCUGGUGGUGCUGUUGUGAUGGUAGAGGUGGAAGUGGCGAUGGAUGGCUGAUAGCUGUAUUUUGACCAGAGAAUGAAUUAUCUUUAACUGGCCUAACAGUCGGCAACAGAGGAUUGAGCAUCA"}, "B19": {"name": "65775431_65775551_264_CDS_ENSG00000116675_ENST00000371069|human|control|control (ssRNA)", "RNA": "GGGAGUUCUACAGUCCGACGAUCCACUCUCUGCUUGCCGCCAACCCCGCCGCUUCCCGCACUUAAGUCCCCGUUACUGUCCACCAGCUGCAAAGAUUCAUAACCAUCGUUGCUGGUCUUUUUCCGGUAGCUCCCGAGGAGGCUCAACAGAGGAUUGAGCAUCA"}, "B20": {"name": "chr4:42581876:42581877:-_ENSG00000124406_ENST00000264449|hu_hu|FALSE|FALSE (ssRNA)", "RNA": "GGGAGUUCUACAGUCCGACGAUCGCCACCAUAGUUUAGAUUGAGAUACCAGUCUUUUCCAGAAUGCCUUCGAUUCCAAAUGGCUGAGCCCACAGAACAGACAAGAGACAUGGCAAUUAAGAUACAAAAUAAAAUCAAAAUUUGCAACAGAGGAUUGAGCAUCA"}, "B21": {"name": "chr21:34924512:34924513:+_ENSG00000159140_ENST00000381679|hu_mus|motif|central (ssRNA)", "RNA": "GGGAGUUCUACAGUCCGACGAUCAGAUGACAUCAUGGAACGUUCUGCAGCAUAGGACAUCAUCAUAGAACGUCUAGAUGCGGACAUCAAGGGUCUAGGUGCUAACCUGUAUGGCCUAGGUGCUAUCCUAUAGGACCUGGGUGCCAACAGAGGAUUGAGCAUCA"}, "B22": {"name": "122452171_122453414_3711_CDS_ENSMUSG00000034602_ENSMUST00000073792|mouse|control|control (ssRNA)", "RNA": "GGGAGUUCUACAGUCCGACGAUCUCGGUCCAGUAGAUGAAAGAGUACCUUCCAAAUAACGGUGUGCCAGGUGGAGUGCUGCAGCAGGGUCCCGUGCGCUCCGAUCGUGGAGAACAGGGUCUGCCCUGCGCUCUUCCUCACGGCCAACAGAGGAUUGAGCAUCA"}}, "note": "Substitutions are numbered along the chain they refer to. Whole data set: some 24,000 sequences, median “enrichment r” near 0.99, cut for the highest 2% near 3.7. The entries come from a sample that favours the highest values as a whole.", "data": [{"molecular_target": "T1, UNK ZnF1-3 (human, UniProt Q9C0B0 31-174)", "T1 sequence": "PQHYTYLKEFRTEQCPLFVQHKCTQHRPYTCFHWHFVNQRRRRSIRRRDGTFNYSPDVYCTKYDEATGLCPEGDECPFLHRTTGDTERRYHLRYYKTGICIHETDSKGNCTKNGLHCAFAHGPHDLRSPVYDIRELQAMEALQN", "test": "nsRBNS (natural sequence RNA bind-n-seq); RBNS binding buffer (assumed for nsRBNS): 25 mM Tris pH 7.5, 150 mM KCl, 3 mM MgCl2, 0.01% Triton X-100, 500 ug/ml BSA, 20 U/ml SUPERase-In, 4 C; UNK is unkempt and MSI1 is Musashi-1; names of the RNAs are library labels; protein concentration not given here; high values mean tight binding", "units": {"binding signal": "enrichment R"}, "values": [{"binder": "B1", "binding signal": 1.16}, {"binder": "B2", "binding signal": 1}, {"binder": "B3", "binding signal": 0.695}, {"binder": "B4", "binding signal": 0.987}, {"binder": "B5", "binding signal": 0.788}, {"binder": "B6", "binding signal": 1.21}, {"binder": "B7", "binding signal": 1.74}, {"binder": "B8", "binding signal": 4.73}, {"binder": "B9", "binding signal": 5.86}, {"binder": "B10", "binding signal": 0.578}, {"binder": "B11", "binding signal": 0.495}, {"binder": "B12", "binding signal": 0.691}, {"binder": "B13", "binding signal": 0.781}, {"binder": "B14", "binding signal": 0.727}, {"binder": "B15", "binding signal": 8.6}, {"binder": "B16", "binding signal": 1.22}, {"binder": "B17", "binding signal": 6.63}, {"binder": "B18", "binding signal": 1.16}, {"binder": "B19", "binding signal": 0.845}, {"binder": "B20", "binding signal": 3.52}, {"binder": "B21", "binding signal": 0.683}, {"binder": "B22", "binding signal": 0.594}]}]}
